Measurements as given in paper PMC12136788.
Where a chain is given by its changes, count along the chain named. In all, about 5,800 sequences were measured (“enrichment r”: median about 0.68, highest 2% from about 11 on). What follows is part of a selection rich in the highest values, with near analogues and random picks from the rest.

T1: UNK ZnF1-6 (called full-length) (human, UniProt Q9C0B0 30-357)
T1 sequence: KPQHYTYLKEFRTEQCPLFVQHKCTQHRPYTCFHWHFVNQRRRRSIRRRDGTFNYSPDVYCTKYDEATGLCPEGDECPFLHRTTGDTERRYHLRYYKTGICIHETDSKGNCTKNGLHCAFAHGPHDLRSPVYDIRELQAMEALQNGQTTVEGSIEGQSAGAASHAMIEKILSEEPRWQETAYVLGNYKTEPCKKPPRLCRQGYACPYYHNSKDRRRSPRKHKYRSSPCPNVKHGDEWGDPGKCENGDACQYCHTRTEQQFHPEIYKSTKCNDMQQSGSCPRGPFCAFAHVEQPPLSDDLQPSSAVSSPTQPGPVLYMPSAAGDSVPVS

B1: chr17:15565482:15566353:-|three_prime_utr|ENSG00000241322|control|control|control (ssRNA)
RNA: GGGAGUUCUACAGUCCGACGAUCCACCCAAAGAAAAAGUCUUGGAAAAUCCCUAUGUCACCUGACCAAUUCCUCCUGACUGUUAGCGCCCUGCAGCACGCCCGUAAUUCCGGGGAAUUUGCCUAUCCCUGUAGGCCCCAAACACAACAGAGGAUUGAGCAUCA
B2: chr16:58599380:58599482:-|5pUTR|ENSG00000125107|unk|FALSE|unique (ssRNA)
RNA: GGGAGUUCUACAGUCCGACGAUCCAGAACAGAGUAAGACCCCUGGUAAAGAAGAACUGAAGAUAUUAUACAGAUACCAGAUAUAGCCUAAUUACAAAGAAAGCAUUAACCUGCCUCUGAGGUGACUAAAGGGGAAUAAUGGUGCAACAGAGGAUUGAGCAUCA
B3: chr12:108645191:108645284:-|3pUTR|ENSG00000110880|msi1_unk|total|mutant (ssRNA)
RNA: GGGAGUUCUACAGUCCGACGAUCUCUUUUUUUUUUUUUUUUUUUAAGCCAUGACAUCCCAGAAGAGGACAGUGAAUUACUCCCCGGUCGGCUCUUACCGAGUGGCCACCGUGUUCUGUCAAAACACUUGCUUCCAUUUUCAGACAACAGAGGAUUGAGCAUCA
B4: chr8:23842113:23842214:-|3pUTR|ENSG00000159167|msi1|total|mutant (ssRNA)
RNA: GGGAGUUCUACAGUCCGACGAUCACUUCCGACAUUUUUGUGCCAUUAUAUUUGCAUUAUGUAUUUAUAAUUUAAAUGAUAUUCCGGUUUUUGGCUGAGUACUGGAAUAAACAGUGAGCAUAUCUGGUAUAUGUCAUUAUUUAUCAACAGAGGAUUGAGCAUCA
B5: chr1:202941098:202941199:-|3pUTR|ENSG00000159346|msi1_unk|total|mutant (ssRNA)
RNA: GGGAGUUCUACAGUCCGACGAUCCCUCCCUUACCCCCAUCCUUAACUUUGUAUCCUGGCUUAUAACAGGCCAUCCAUUUUUGCCGCACACUUUUCAAAAACAAUUAUAUACCCUGGUCCCAUCUUUCCCGGGCCUGGAUCUGCCAACAGAGGAUUGAGCAUCA
B6: chr9:74692981:74693082:+|3pUTR|ENSG00000198963|unk|total|mutant (ssRNA)
RNA: GGGAGUUCUACAGUCCGACGAUCUUUUAUAUUACUUCCGAAUGUAACCGGUUUUUGUCCUUAUUUUAUGUCCUGUAAAUUAUCCGUUCAAUACUGUCCGCAUUCCCGGAUAAUGCACACAUGAUUUCUGAAUGUUUUCUGUAACAACAGAGGAUUGAGCAUCA
B7: chr6:149889094:149889339:-|three_prime_utr|ENSG00000164520|control|control|control (ssRNA)
RNA: GGGAGUUCUACAGUCCGACGAUCGGCAGCUCCCUUUAAAGGUCAAAAGCCUUCCCUGUGUGGGUGUCAGUGUGUGUGUGCGAUAGAAAAUUUGAUUGACUUCUCCGUGGGCUUCCUGUCUGGAGAGUCAGUGAUGGCUAUAAGCAACAGAGGAUUGAGCAUCA
B8: ENSG00000198589:be:win_1801|CDS|ENSG00000198589|bound_else_gene|NA|bound_elsewhere_windowed (ssRNA)
RNA: GGGAGUUCUACAGUCCGACGAUCACAGUCAACAUAUAUAACACCAUUCGGAGAGUUGGAACAGUGCUUCUCAUCAUGCACACGCUGAAGUACUACUACUGGGCAGUGAAUCCUCAGGAUCGAAGUGGUAUCACCCCAAAAGGACAACAGAGGAUUGAGCAUCA
B9: chr21:18281039:18281221:-|CDS|ENSG00000154646|control|control|control (ssRNA)
RNA: GGGAGUUCUACAGUCCGACGAUCACCUCUCCUCAAACAGUCCCUCGAUUAAUAGAUGAAAUUGUCAUAAACCCUCAUUACAAUAGGCGAAGAAAGGACAACGACAUUGCCAUGAUGCAUCUGGAAUUUAAAGUGAAUUACACACAACAGAGGAUUGAGCAUCA
B10: chr2:206311781:206311882:+|3pUTR|ENSG00000204186|unk|total|mutant (ssRNA)
RNA: GGGAGUUCUACAGUCCGACGAUCCCGUGUUCCGAGUCCUUUCAUUUUAAGAUUCAGAAACAGCCUUUGUCCAACAUUUUCUGCCGAAGAACUUCAUCUUAAUUUAUGUCACAAAAUAAUUCCGCACCGUAUACCGAAUUUUGUCAACAGAGGAUUGAGCAUCA
B11: chr16:57253408:57253449:+|3pUTR|ENSG00000102931|msi1_unk|FALSE|overlapping (ssRNA)
RNA: GGGAGUUCUACAGUCCGACGAUCUGUGUGGUAGAUUACUUAUCAGAAAACAUAUAUGUCAUCUCUAGAACGAAGAAAAAGCAUAGUAGUUCAAUUCCCAGUGUGUCCCUUUGAUUUUUUUUUUUUAAUAGUAAAAAUAAGAAUCAACAGAGGAUUGAGCAUCA
B12: chr2:206311781:206311882:+|3pUTR|ENSG00000204186|unk|FALSE|unique (ssRNA)
RNA: B10 RNA with C24U, C25A, C31U, C32A, C83U, C84A, C121U, C122A, C133U, C134A
B13: chr20:53567570:53567671:-|3pUTR|ENSG00000171940|unk|FALSE|unique (ssRNA)
RNA: GGGAGUUCUACAGUCCGACGAUCUCACAAGCUGAGCCAUAUGUACAUAAUCUAGAUUUUGUUUUCAUAGUUUUGCACUUUUAUAGCCUAUUUUUGAAGAUUAACACAUUUGCAAGAUGAUUGACUCAAUCUUUGCCUAAUCCACAACAGAGGAUUGAGCAUCA
B14: ENSG00000136451:be:win_1001|CDS|ENSG00000136451|bound_else_gene|NA|bound_elsewhere_windowed (ssRNA)
RNA: GGGAGUUCUACAGUCCGACGAUCACCAAAAGCAGCAGCAGCAGCAGCAGCAGCAGCAGCAGCAGCAGCAACAACAACAACAACAACAUGUGACAAGCUGGCCAGGGAAGCAAGUAGAAACACUGAGACUGUGGGAAGAAGCUGCAACAGAGGAUUGAGCAUCA
B15: chr5:52955293:52955406:+|3pUTR|ENSG00000213949|unk|total|mutant (ssRNA)
RNA: GGGAGUUCUACAGUCCGACGAUCUACCAACCAGUGUGAGCUGACUUCAGCACACCACUGAGACAGAUUACACGACCGACAGACCGACCGACCGACCGACCGACCGACCGACCGACCGACCGACCGAUAUUGACCGAGAACAUGCAACAGAGGAUUGAGCAUCA
B16: chr5:52955293:52955406:+|3pUTR|ENSG00000213949|unk|FALSE|unique (ssRNA)
RNA: GGGAGUUCUACAGUCCGACGAUCUACCAACCAGUGUGAGCUGACUUCAGCACACCACUGAGACAGAUUACACGAUAGACAGAUAGAUAGAUAGAUAGAUAGAUAGAUAGAUAGAUAGAUAGAUAGAUAUUGAUAGAGAACAUGCAACAGAGGAUUGAGCAUCA
B17: chr12:98549714:98549829:+|3pUTR|ENSG00000120802|unk|FALSE|unique (ssRNA)
RNA: GGGAGUUCUACAGUCCGACGAUCGAAGAUGUAUAUUUAGACCAGCACACAAUUUUGAUUUCAAUUAGCCUUAUUCUAAUAUUUAGCUUUUAGAUCUUUCAUACACAUUUUCACGUACUUUGCAAUUGAGACCAGAAAGACUUGCAACAGAGGAUUGAGCAUCA
B18: chr14:103503186:103503248:+|CDS_3pUTR|ENSG00000075413|msi1_unk|FALSE|overlapping (ssRNA)
RNA: GGGAGUUCUACAGUCCGACGAUCUGCUUCCAAAAUUGCCAAUGAGCUAAAGCUGUAACCCAGUGAUUAUGAUGUAAAUUAAGUAGCAAUUAAAGUGUUUUCCUGAACACUGAUGGAAAUGUAUAGAAUAAUAUUUAGGCAAUACAACAGAGGAUUGAGCAUCA
B19: chr11:74334375:74334476:-|3pUTR|ENSG00000165434|msi1|FALSE|unique (ssRNA)
RNA: GGGAGUUCUACAGUCCGACGAUCUUUUUGUUUUAUUUUUAAAAUGUGUAAAACAUCUUUUGUUUUAUAUGCUUUUAAGAAUGUAGAUUGUAAUUUAGGAAAUGGCAUAUAUUCUGCAAAGUGGUAUAAUGUUGUAUAUAUGAACAACAGAGGAUUGAGCAUCA
B20: chr12:76029359:76029534:-|3pUTR|ENSG00000139289|msi1|FALSE|unique (ssRNA)
RNA: GGGAGUUCUACAGUCCGACGAUCAGAAGUUUAAAAAGCUAAAAGUUAAAAAUGGUGUAAUUAUGAAAAUCUAACACUCAAGAUAGUUUCUAAAAGGAAAUCAGUAGUUAAGGAUACCUGAUUUCAAAAUAUUUAAAGCAUAACCAACAGAGGAUUGAGCAUCA
B21: ENSG00000198589:be:win_6551|CDS|ENSG00000198589|bound_else_gene|NA|bound_elsewhere_windowed (ssRNA)
RNA: GGGAGUUCUACAGUCCGACGAUCGACGUAUUUCAUUAGCUAGUCCACGUCAGCUUUUUAAGGCUUCUAAUAUGACCCAGCGAUGGCAACACAGAGAGAUAUCUAAUUUUGAGUACUUGAUGUUUCUCAACACGAUAGCAGGACCAACAGAGGAUUGAGCAUCA
B22: chr11:118750849:118750950:-|3pUTR|ENSG00000110367|msi1|FALSE|unique (ssRNA)
RNA: GGGAGUUCUACAGUCCGACGAUCAUUCUAGAAAGUACUUUGGCCUCGUGCUGUAGAGAGCAGAUUUCUAUGGUACCCUGUGUUAGUAAAGGGGCCCAGAAAUCUGGGAUGUACUGUUUGCUGCCACACUGUCUCAUCUAGUACCAACAGAGGAUUGAGCAUCA

Each binder was assayed against T1, UNK ZnF1-6 (called full-length) (assay: nsRBNS (natural sequence RNA bind-n-seq); RBNS binding buffer (assumed for nsRBNS): 25 mM Tris pH 7.5, 150 mM KCl, 3 mM MgCl2, 0.01% Triton X-100, 500 ug/ml BSA, 20 U/ml SUPERase-In, 4 C; UNK is unkempt and MSI1 is Musashi-1; names of the RNAs are library labels; protein concentration not given here; high values mean tight binding).

Binder	binding signal [enrichment R]
B1	0.988
B2	0.956
B3	4.25
B4	0.575
B5	2.09
B6	0.468
B7	0.908
B8	0.542
B9	0.684
B10	0.453
B11	1.9
B12	11.6
B13	3.86
B14	0.905
B15	0.427
B16	24.7
B17	32.9
B18	11.1
B19	3.22
B20	1.92
B21	0.548
B22	0.975
